Compound activity as filed in PubChem.
KB-3-1 cytotox = KB-3-1 parental cell cytotoxicity | AID 1347075 | Potency, µM (titrated, usually from 46.1 µM), hits mostly cytotoxic | KB-3-1 viability, CellTiter-Glo ATP luminescence, 72 h | 400,000 compounds, 1.4% hits; note: nearly all actives have a fitted effect of over 60% in size
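KB-3-1 parental drug-naive adenocarcinoma cells in DMEM/10% FBS, incubated 72 h at 37 C with pin-transferred compounds across a concentration series. Viability by CellTiter-Glo luminescence; concentration-response curves fitted after normalization.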
HT1080NT lethal = kills 2HG-producing HT-1080-NT fibrosarcoma cells; HT-1080-NT fibrosarcoma viability, CellTiter-Glo ATP luminescence, 48 h; Potency, µM (highest dose often 46.1 µM), hits mostly cytotoxic; 360,000 compounds, 1.6% hits;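 note: NT is the 2HG producing partner of a matched IDH1 knockdown line; nearly all actives have a fitted effect of over 55% in size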
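Viability by CellTiter-Glo luminescence after 48 h compound exposure at 37C of HT-1080-NT cells (750/well, RPMI, 5% FBS). % activity scaled between DMSO wells and medium-only wells, then curve-fitted and categorized by curve class.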
S2 tox = viability counter-screen for ATXN expression inhibitors | S2 cells (HEK-293 line with an ATXN2-luciferase reporter) viability, CellTiter-Fluor protease fluorescence, 24 h | Potency, µM (top dose mostly 56.7 µM), actives largely listed as cytotoxic | 400,000 compounds, 0.49% hits | AID 651635; note: nearly all actives have a fitted effect of over 40% in size
KB-V1 MDR tox = KB-V1 MDR subline cytotoxicity; KB-V1 MDR cells viability, CellTiter-Glo, 72 h; 400,000 compounds, 3.4% hits; Potency, µM (titrated, usually from 46.1 µM), actives largely listed as cytotoxic; note: nearly all actives have a fitted effect of over 60% in size
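qHTS viability screen in drug-selected KB-V1 MDR cells: 72 h compound treatment at 37 degrees C, ATP luminescence end point.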
HT1080 IDH1KD tx = kills HT-1080 cells with IDH1 knockdown; Potency, µM (doses to about 46.1 µM), actives largely listed as cytotoxic; HT-1080 IDH1 knockdown viability, ATP luminescence, 48 h; 360,000 compounds, 2% hits
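% activity derives from luminescence (CellTiter-Glo), normalised to DMSO and no-cell wells. HT-1080-IDH1KD cells, 750/well, had 48 h compound exposure at 37 °C.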
ATXN2 expr inh = reduces ATXN2 reporter expression in HEK-293 cells; HEK-293 ATXN2-luciferase reporter, luminescence, 24 h; Potency, µM (series often up to 57 µM), usual class: inhibitors; 360,000 compounds, 0.72% hits; note: nearly all actives have a fitted effect of over 55% in size
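qHTS (up to 57 uM final) was run with 24 h compound exposure of reporter cells at 37 °C. Each well was multiplexed: SteadyGlo luminescence measured ATXN2-luciferase expression after a fluorogenic Gly-Phe-AFC viability readout (25 uM final).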
Of the large screens only hits and unclear results are named; the others gave an inactive call. Hits are enriched below; roughly 6.2% of the tested compounds scored in any of these assays. Calls come from the whole dose curve; as a rule, active = well fitted curve in the direction sought with a large enough effect; inconclusive = small, poorly fitted or top-dose-only effect, or another doubt; inactive = no such curve, though single readings can be large; an effect the other way counts as inactive or inconclusive.

CCCn1c(Cc2ccccc2)n[nH]c1=S	none
CC(C)Cn1c(=O)c(C(=O)N/N=C/c2cccc(F)c2)c(O)c2ccccc21	KB-3-1 cytotox 12µM, KB-V1 MDR tox 2.9µM
CCCCC(F)(F)[C@@]1(O)CC[C@H]2[C@H](CC(=O)[C@@H]2CCCCCCC(=O)O)O1	ATXN2 expr inh inconclusive (no result: KB-3-1 cytotox, HT1080NT lethal, KB-V1 MDR tox, HT1080 IDH1KD tx)
CC=CC(=O)N(CC)c1ccccc1C	none (no result: KB-3-1 cytotox, HT1080NT lethal, S2 tox, KB-V1 MDR tox, HT1080 IDH1KD tx)
COc1ccc(C[C@H]2CN3C(=NC[C@@H]3Cc3ccccc3)N2CCNC(=O)CCC2CCCCC2)cc1	KB-3-1 cytotox inconclusive, HT1080NT lethal inconclusive, S2 tox 22.4µM, KB-V1 MDR tox 16.4µM, HT1080 IDH1KD tx inconclusive, ATXN2 expr inh inconclusive
COc1ccc(C=C2SC(=S)NC2=O)c(OC)c1OC	KB-3-1 cytotox inconclusive, S2 tox inconclusive, KB-V1 MDR tox 15µM, HT1080 IDH1KD tx inconclusive
CCCCCCCCCCCCCCCCn1cc[n+](CC(C)=O)c1	KB-3-1 cytotox 8.2µM, HT1080NT lethal inconclusive, S2 tox 30µM, ATXN2 expr inh inconclusive
COc1ccc(CC(=O)NCc2ccc(-n3cccc3)cc2)cc1OC	KB-3-1 cytotox 4.1µM, HT1080NT lethal 4.6µM, S2 tox inconclusive, KB-V1 MDR tox 8.2µM, HT1080 IDH1KD tx 1.8µM
Cc1cc(-c2ccccc2)n(-c2cc(N/N=C/c3ccccc3O)ncn2)n1	KB-3-1 cytotox inconclusive, HT1080NT lethal inconclusive, S2 tox inconclusive, KB-V1 MDR tox 0.82µM, HT1080 IDH1KD tx 1µM, ATXN2 expr inh inconclusive
COc1ccc(N=C2S/C(=C\c3cc(C)n(C)c3C)C(=O)N2CC(C)C)cc1	KB-V1 MDR tox 2.6µM
O=C(Nc1ccc(Cl)cc1)c1cccc(N2C(=O)C3C4CCC(C4)C3C2=O)c1 (centres undefined)	KB-3-1 cytotox inconclusive, KB-V1 MDR tox 8.2µM
O=C(CO)[C@@H](O)[C@H](O)[C@H](O)CO	none (no result: KB-3-1 cytotox, HT1080NT lethal, KB-V1 MDR tox, HT1080 IDH1KD tx, ATXN2 expr inh)
Cc1ncc(C(O)c2ccc(N(C)C)cc2)n1Cc1ccccc1 (centres undefined)	none (no result: ATXN2 expr inh)
CCOc1ccc(Nc2cc(C)c(C#N)c3nc4ccccc4n23)cc1	none (no result: HT1080NT lethal, HT1080 IDH1KD tx)
COc1ccc(/C=C(/NC(=O)c2ccccc2)c2nc3ccc(Cl)cc3[nH]2)cc1OC	KB-3-1 cytotox inconclusive, S2 tox inconclusive, KB-V1 MDR tox 12µM
Cc1cc(C)c2c(=O)cc(C(=O)Nc3sc4c(c3C(=O)NCc3cccnc3)CCCC4)oc2c1	none (no result: HT1080NT lethal, HT1080 IDH1KD tx)
O=C(NCc1cccnc1)/C(=C\c1ccc(-c2cccc(Cl)c2)o1)S(=O)(=O)c1ccccc1	KB-3-1 cytotox inconclusive, KB-V1 MDR tox 4.1µM, HT1080 IDH1KD tx inconclusive, ATXN2 expr inh 25µM (no result: S2 tox)
Cn1c(SCC(=O)NC(C)(C)C)nnc1-c1ccc(C(C)(C)C)cc1	KB-V1 MDR tox 21µM
COc1cccc(NS(=O)(=O)CC23CCC(CC2=O)C3(C)C)c1 (centres undefined)	none
O=c1[nH]cnc2c1ncn2[C@H]1C[C@H](O)[C@@H](CO)O1	KB-V1 MDR tox inconclusive (no result: HT1080NT lethal, S2 tox, HT1080 IDH1KD tx, ATXN2 expr inh)
CCc1ccc2oc(-c3ccc(C)c(NC(=O)c4cc([N+](=O)[O-])ccc4N4CCOCC4)c3)nc2c1	none (no result: HT1080NT lethal, HT1080 IDH1KD tx)
COc1cc(OC)c(Nc2nc3ccc(C(=O)c4ccccc4)cc3n3c(C)nnc23)cc1Cl	none (no result: HT1080NT lethal, HT1080 IDH1KD tx)
O=c1[nH]c(=S)[nH]c2n[nH]nc12	none (no result: HT1080NT lethal, S2 tox, HT1080 IDH1KD tx, ATXN2 expr inh)
CCOc1cc(C2Nc3cccc4cccc(c34)N2)ccc1O	KB-3-1 cytotox inconclusive, S2 tox inconclusive, KB-V1 MDR tox 15µM
O=C(O)/C=C/c1ccc2c(c1)S(=O)(=O)N(C1CCCC1)[C@H]2CC(=O)O	none (no result: HT1080NT lethal, S2 tox, HT1080 IDH1KD tx, ATXN2 expr inh)
COC1=C(N)C(=O)c2nc(-c3nc(C(=O)O)c(C)c(-c4ccc(OC)c(OC)c4O)c3N)ccc2C1=O	KB-3-1 cytotox 0.15µM, HT1080NT lethal 0.0092µM, S2 tox 2.2µM, KB-V1 MDR tox 0.21µM, HT1080 IDH1KD tx 0.0082µM
CCOc1ncc(F)c(=O)[nH]1	none (no result: KB-3-1 cytotox, HT1080NT lethal, KB-V1 MDR tox, HT1080 IDH1KD tx)
Cc1cc(C)n(-c2nc(NCCCN(C)C)c3c4c(sc3n2)CCCC4)n1	KB-3-1 cytotox inconclusive, HT1080NT lethal 15µM, KB-V1 MDR tox inconclusive, HT1080 IDH1KD tx inconclusive, ATXN2 expr inh 22µM (no result: S2 tox)
OC1CCN(Cc2ccc3c(c2)CN(Cc2ccc(Oc4ncccn4)cc2)CCO3)CC1	none (no result: KB-3-1 cytotox, HT1080NT lethal, KB-V1 MDR tox, HT1080 IDH1KD tx, ATXN2 expr inh)
Cc1cc2nc(C3CCN(Cc4nnnn4Cc4cccs4)CC3)[nH]c2cc1C	KB-3-1 cytotox inconclusive, HT1080NT lethal inconclusive, HT1080 IDH1KD tx 1.3µM
CCCN(CCC)S(=O)(=O)c1ccc(NC(=O)c2cc(C(=O)OC)cc([N+](=O)[O-])c2)cc1	KB-V1 MDR tox 10µM
CCc1ccc(CNC(=O)c2c3c(nc4ccccc24)C(=O)N(C2CCCCC2)C3)cc1	KB-V1 MDR tox 13µM (no result: HT1080NT lethal, S2 tox, HT1080 IDH1KD tx, ATXN2 expr inh)
CC(=O)/C=C/c1ccc2c(c1)S(=O)(=O)N(C1CCCC1)[C@H]2CC(C)=O	KB-3-1 cytotox inconclusive, KB-V1 MDR tox 18.4µM (no result: HT1080NT lethal, S2 tox, HT1080 IDH1KD tx, ATXN2 expr inh)
Brc1cc(Br)c[n+](CCc2ccccc2)c1	none (no result: HT1080NT lethal, S2 tox, HT1080 IDH1KD tx, ATXN2 expr inh)
CCOc1cc2[nH]c(=O)n(CCCC(=O)N3CCN(c4cccc(Cl)c4)CC3)c(=O)c2cc1OCC	KB-V1 MDR tox inconclusive (no result: HT1080NT lethal, HT1080 IDH1KD tx)
Cc1ccc(-n2c(CCC(=O)O)ccc2-c2cccs2)cc1Cl	KB-V1 MDR tox inconclusive (no result: HT1080NT lethal, HT1080 IDH1KD tx)
Clc1ccc2[nH]c(-c3ccccc3)cc2c1	KB-V1 MDR tox inconclusive
COc1cc(/C=N/NC(=O)Nc2ccccc2)ccc1OC(C)=O	none
O=C(OCC(=O)N1CCc2ccccc21)c1c2c(nc3ccccc13)CCCCC2	KB-3-1 cytotox inconclusive, S2 tox inconclusive, KB-V1 MDR tox 4.61µM, ATXN2 expr inh inconclusive
CCCCC1C(=O)NN(c2ccccc2)C1=O (centres undefined)	KB-3-1 cytotox inconclusive, HT1080NT lethal 1.84µM, HT1080 IDH1KD tx 4.61µM
